Bioassay records deposited in PubChem BioAssay by National Center for Advancing Translational Sciences (NCATS).
SARS PLP yeast: blocks SARS-CoV papain-like protease in a yeast assay; S. cerevisiae expressing SARS-CoV PLpro, growth rescue; Potency, µM (highest dose often 32.9 µM), actives largely listed as activators; actives 0.19% (n = 330,000); AID 485353; calls by dose curve; also: nearly all actives have a fitted effect of over 55% in size
Cycloheximide cs: affects cycloheximide protein synthesis inhibition readout, counter-screen | cell reporter, cycloheximide protein synthesis inhibition counterscreen | max response, % | actives 12% (n = 300,000); in the data active = max response mostly above about 13%, no sharp cut-off; inactive = mostly below about 14%; also: read at 38.3 µM for the half of the compounds with a filed dose
AMA1-RON2 inh: AMA1-RON2 (P. falciparum) interaction inhibition. AID 720542. Potency, µM (highest dose often 58.2 µM), actives largely listed as inhibitors. actives 0.2% (n = 360,000). AlphaScreen AMA1-biotinylated RON2 peptide binding; also: nearly all actives have a fitted effect of over 45% in size
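AMA1 (3D7) with his tag at 25 nM final met compounds first, then biotinylated RON2 peptide at 25 nM; detection used donor plus acceptor beads, 10 µg/mL apiece, read by AlphaScreen after 30 min at room temperature.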
Shiga toxin inh: blocks Shiga toxin action in Vero cells. AID 2315. inhibition, % at 38.7 µM. actives 9.2% (n = 290,000). Vero cells, Shiga toxin protein synthesis inhibition reporter; in the data active = inhibition mostly above about 28%, no sharp cut-off; inactive = mostly below about 43%
Pf growth 96h: P. falciparum growth inhibition at 96 hours | P. falciparum luciferase reporter growth, 96 h | Potency, µM (titrated, usually from 28.7 µM), usual class: inhibitors | actives 6.9% (n = 320,000) | AID 504834
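Readout is luminescence from an integrated firefly luciferase in P. falciparum. Red cells, 2% hematocrit and 0.05% parasitemia final, were cultured with compound through two parasite generations (96 hours) at 37 C, 5% CO2.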
Pf growth 48h: P. falciparum growth inhibition at 48 hours (one generation) | P. falciparum luciferase growth in erythrocytes, 48 h | Potency, µM (doses to about 28.7 µM), hits mostly inhibitors | actives 5.9% (n = 310,000)
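First compound was added to culture medium, then infected red cells at 0.1% parasitemia and 2% hematocrit (final). After incubation at 37 C under 5% CO2, luciferase detection reagent was dispensed and light output recorded.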
Each line names hits and unclear results; the compound was inactive in the other large screens. Only some compounds are listed: those with a hit (about 19% of all), similar ones and a draw of the others. Unless noted, calls follow the shape of the dose curve; as a rule, active = well fitted curve in the direction sought with a large enough effect; inconclusive = small, poorly fitted or top-dose-only effect, or another doubt; inactive = no such curve, though single readings can be large; an effect the other way counts as inactive or inconclusive.

Cc1nc(-c2ccc(Cl)cc2)sc1C1(C)CC(c2cccc(F)c2)=NO1 (stereo not drawn)	Cycloheximide cs 27.7, Shiga toxin inh 52.0
CCC(C)NC(=O)c1ccccc1C(=O)NC(C)CC (stereo not drawn)	none
CC1=C(C(=O)Nc2ccccn2)C(c2ccc(Cl)cc2)NC(=S)N1 (stereo not drawn)	Cycloheximide cs 46, Shiga toxin inh 72
FC(F)Oc1ccc(NC(=S)NCc2ccccc2)cc1Cl	none (no result: Pf growth 96h)
O=C(NC1CCCCC1)N1CCCC(c2nc3ccccc3[nH]2)C1 (stereo not drawn)	Pf growth 96h 1.5µM
CC(=O)N1CCN(CC(=O)Nc2cc(S(=O)(=O)N3CCOCC3)ccc2C)CC1	none
CCN(CC)CCNC(=O)c1ccc(Sc2ccc(C)cc2)c(NC(C)=O)c1	Pf growth 96h inconclusive
Cc1ccc(S(=O)(=O)Nc2cccc(C(=O)N3CCC(C(N)=O)CC3)c2)cc1	none (no result: Cycloheximide cs, Shiga toxin inh)
COc1ccc(-c2cc(=Nc3c(C)n(C)n(-c4ccccc4)c3=O)c3ccccc3o2)cc1	Cycloheximide cs 41, Shiga toxin inh 48
Cc1ccc(S(=O)(=O)Cc2nc(-c3ccc(C(=O)NCc4ccccc4F)cc3)oc2C)cc1	none (no result: SARS PLP yeast, AMA1-RON2 inh, Pf growth 96h, Pf growth 48h)
Cc1ccc(N(C(=O)Cn2nnc(-c3ccc(F)cc3)n2)C(CC(C)C)C(=O)NCC2CCCO2)cc1 (stereo not drawn)	Pf growth 96h inconclusive, Pf growth 48h 13µM
O=c1oc2c(CN3CCOCC3)c(O)ccc2c2ccccc12	Cycloheximide cs 44, Pf growth 96h inconclusive, Pf growth 48h inconclusive
COc1ccccc1-n1c(C)c(C(=O)O)c2cc(OC)c3ccccc3c21	none
C[C@H](NC(=O)[C@@H]1CSC2c3ccccc3C(=O)N21)C(=O)NC1CCCC1 (stereo partly drawn)	none
CCn1cc([N+](=O)[O-])c(C(=O)N2N=C(c3ccc(O)c(OC)c3)CC2c2ccccc2O)n1 (stereo not drawn)	Pf growth 96h 15µM, Pf growth 48h inconclusive
CCC(=O)Nc1cc(=O)[nH]c2nc(-c3ccc(Cl)cc3)nn12	Pf growth 96h inconclusive, Pf growth 48h 0.26µM
CC(C)CN1CCC(C(=O)NCC2CCCO2)CC1 (stereo not drawn)	Pf growth 96h inconclusive
CN1CCN(C(=S)NC(=O)c2ccccc2Cl)CC1	none
Cc1c(NC(=O)CCc2ccccc2)cccc1[N+](=O)[O-]	none
O=C(CSc1ncnc2c1oc1ccccc12)Nc1cccc(Cl)c1	Cycloheximide cs 9.2
CCOc1cc(/C=N/NC(=O)c2ccc(=O)n(C)c2)ccc1O	Pf growth 96h 3.3µM
CCOc1cc(NC(=S)NCc2ccccc2)c(OCC)cc1NC(=O)C(C)C	Pf growth 96h inconclusive
O=C(CSc1ncnc2c1cnn2-c1ccc(F)cc1)NC1CCCC1	none
O=C(CCCc1ccccc1)N1CCN(C2CCCCC2)CC1	Cycloheximide cs 29.3, Pf growth 96h inconclusive (no result: Shiga toxin inh)
COc1ccc(/C=N/NC(N)=S)cc1OC(=O)c1cccc2ccccc12	SARS PLP yeast inconclusive, Cycloheximide cs 23, Shiga toxin inh 56, Pf growth 96h inconclusive, Pf growth 48h inconclusive
COc1cc(NC(=O)c2ccco2)ccc1NC(=O)c1ccccc1Cl	Cycloheximide cs 13 (no result: Pf growth 96h)
CC(/C=C/c1ccc(N(C)C)cc1)=N\N=C(/N)SC1CC(=O)N(c2ccc(C(=O)O)cc2)C1=O (stereo not drawn)	Cycloheximide cs 45, Shiga toxin inh 70
CC(C)c1nnc(NC(=O)c2ccc3c(c2)OCO3)s1	Cycloheximide cs 40, Shiga toxin inh 125
Nc1nc(Nc2ccccc2)nc(NC2CCCCC2)c1[N+](=O)[O-]	Pf growth 96h 13µM, Pf growth 48h inconclusive
c1ccc(-c2nnnn2-c2ccccn2)cc1	none (no result: SARS PLP yeast, Cycloheximide cs, Shiga toxin inh, Pf growth 96h, Pf growth 48h)
COc1ccc2nc(NC(=O)c3ccc(NS(=O)(=O)c4cccs4)cc3)sc2c1	Cycloheximide cs 35, Pf growth 96h inconclusive
CCCCC(=O)Nc1ccccc1C(=O)OCC(=O)c1ccc2c(c1)OCCO2	SARS PLP yeast inconclusive, Cycloheximide cs 38, Shiga toxin inh active
Nc1cc(=O)nc(SCC(=O)NC2CCCCC2)n1-c1ccccc1	none
O=C(Cn1cnc2c(nnn2Cc2ccccc2)c1=O)NCC1CCCO1 (stereo not drawn)	none
